This note sets out measurements from PubChem BioAssay (EPA / NIEHS).

A short description of experiment [1]: BSK_3C_VCAM1: BioMAP Diversity Plus: 3C Assay for Vascular cell adhesion molecule 1 (VCAM1) Biomarker Activity (AID 2282999). The note with it: BioMAP 3C HUVEC, VCAM1 ELISA, cytokine-stimulated; actives raise or lower the signal. A digest of the protocol: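 Human umbilical vein endothelial cells were dosed with compound for 24 h, after which cell-surface VCAM-1 was quantified by ELISA. Bidirectional curve fitting used DMSO as negative control and activity baseline.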
(In general: An ELISA detects its analyte on a solid surface through an enzyme-linked reagent.)

A short description of experiment [2]: BSK_4H_Eotaxin3: BioMAP Diversity Plus: 4H Assay for Eotaxin 3 Biomarker Activity (AID 2283000).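 For outcome: CCL26 protein level quantified by ELISA in parallel with SRB cytotoxicity check.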 The note with it: primary human endothelial cells (HUVEC); actives raise or lower the signal. Put shortly: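 Endothelial primary cells (human umbilical vein) exposed to compound for 24 h. ELISA detection of Eotaxin-3.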
Experiment [3] concerns the target human Retinoic Acid Receptor beta (RARb), RARB (gene 5915) (UniProt P10826). In words: ATG_RARb_TRANS: Attagene TRANS-FACTORIAL HepG2 Assay for human Retinoic Acid Receptor beta (AID 2283004; active = hit-call score of the fitted dose curve at least 0.9, where 1 is the maximum). Put shortly:
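HepG2, transient MRTU transfection, NR–Gal4 chimera, 24 h treatment; RT-PCR plus CE fluorescence detection of reporter mRNA; gain of signal vs DMSO.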

Experiment [4] has as its target Retinoic acid receptor alpha (Homo sapiens) (UniProt P10276). In words: ATG_RARa_TRANS: Attagene TRANS-FACTORIAL HepG2 Assay for human Retinoic Acid Receptor alpha (RARa) (AID 2283005; active = hit-call score of the fitted dose curve at least 0.9, where 1 is the maximum). Put shortly:
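HepG2 cells transiently transfected with multiple reporter units expressing chimeric RARα-GAL4 fusion, with GAL4-UAS-driven reporters. After 24 h compound exposure, reporter mRNA induction quantified by RT-PCR and capillary electrophoresis with fluorescent labeling; gain-of-signal fitted relative to DMSO control.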

Experiment [5] is described as follows: BSK_3C_Proliferation: Cell Proliferation Assessment in the BioMAP Diversity Plus: 3C Assay (AID 2283006).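 For AC50: potency may reflect either rise or fall in cell number versus DMSO.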 The note with it: primary human endothelial cells (HUVEC). A digest of the protocol:
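Read-out is total protein by SRB absorbance at 560 nm, taken as a proxy for relative cell number. Primary human umbilical vein endothelium cultured below confluence was dosed for 48 h, TCA-fixed and SRB-stained; curves were fitted bidirectionally versus DMSO.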

In experiment [6] the target is Peroxisome proliferator-activated receptor gamma (Homo sapiens) (UniProt P37231). In words: ATG_PPARg_TRANS: Attagene TRANS-FACTORIAL HepG2 Assay for human Peroxisome Proliferator-activated Receptor-gamma (PPARg) (AID 2283007; active = hit-call score of the fitted dose curve at least 0.9, where 1 is the maximum). Put shortly: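 Human hepatoma HepG2, transient MRTU transfection, 24 h treatment. mRNA reporter signal by RT-PCR plus capillary electrophoresis, fluorescence detection; fitted for increase over DMSO negative control.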

For experiment [7], the target named is Nuclear receptor subfamily 1 group I member 2 (Homo sapiens) (UniProt O75469). In words: ATG_PXR_TRANS: Attagene TRANS-FACTORIAL HepG2 Assay for human Pregnane X Receptor (PXR) (AID 2283008; active = hit-call score of the fitted dose curve at least 0.9, where 1 is the maximum). Put shortly: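 Measures mRNA induction of a GAL4-UAS-driven reporter in human HepG2 cells transiently expressing PXR fused to Gal4, following 24 h treatment. DMSO served as negative control and baseline.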

Experiment [8] has as its target human Retinoic Acid Receptor gamma (RARg), RARG (gene 5916) (UniProt P13631). In words: ATG_RARg_TRANS: Attagene TRANS-FACTORIAL HepG2 Assay for human Retinoic Acid Receptor gamma (RARg) (AID 2283009; active = hit-call score of the fitted dose curve at least 0.9, where 1 is the maximum). Put shortly:
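Transient transfection of HepG2 with multi-reporter constructs, then 24 h chemical treatment. Total RNA isolated, reverse-transcribed, PCR-amplified, fluorescently labelled and resolved by capillary electrophoresis; activity scored as mRNA induction versus DMSO.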

In experiment [9] the target is Retinoic acid receptor RXR-alpha (Homo sapiens) (UniProt P19793). Description: ATG_RXRa_TRANS: Attagene TRANS-FACTORIAL HepG2 Assay for human Retinoid X Receptor alpha (RXRa) (AID 2283012; active = hit-call score of the fitted dose curve at least 0.9, where 1 is the maximum). Put shortly: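 Transient transfection of human HepG2 with multiple GAL4-UAS reporter constructs; 24 h compound exposure; total RNA isolated, reverse-transcribed, PCR-amplified, 6-FAM labelled, HpaI-cut, resolved by capillary electrophoresis. Positive-direction fit versus DMSO.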

Experiment [10] concerns the target human Retinoid X Receptor beta (RXRb), RXRB (gene 6257) (UniProt P28702). Description: ATG_RXRb_TRANS: Attagene TRANS-FACTORIAL HepG2 Assay for human Retinoid X Receptor beta (RXRb) (AID 2283013; active = hit-call score of the fitted dose curve at least 0.9, where 1 is the maximum). A digest of the protocol:
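Transfect HepG2 with GAL4-UAS multi-reporter constructs (chimeric NR-Gal4, TRANS format); dose compound 24 h; isolate RNA, RT-PCR, FAM primer extension, HpaI digest; quantify by capillary electrophoresis; positive direction vs DMSO.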

Read-out in experiment [11]: E-selectin (Homo sapiens) (UniProt P16581)
In words: BSK_3C_Eselectin: BioMAP Diversity Plus: 3C Assay for Eselectin Biomarker Activity (AID 2283015).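 For outcome: cell surface E-selectin protein quantified by ELISA 24 h after dosing.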 The settings on record: primary human endothelial cells (HUVEC); actives raise or lower the signal. A digest of the protocol:
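Human vascular endothelium from umbilical vein is exposed to test chemicals for 24 h. E-selectin levels are read by ELISA and compared with DMSO controls.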

Read-out in experiment [12]: Interleukin-1 alpha (IL1a), IL1A (gene 3552)
In words: BSK_BE3C_IL1a: BioMAP Diversity Plus: BE3C Assay for Interleukin-1 alpha (IL1a) Biomarker Activity (AID 2283016). The settings on record: primary human bronchial epithelial cells; actives raise or lower the signal. Put shortly:
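BE3C primary human bronchial epithelium; cpd 24 h; IL-1a by ELISA; bidirectional fit vs DMSO; parallel SRB (0.1% SRB, 10% TCA fix, 560 nm) for cytotoxicity.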

Read-out in experiment [13]: Monocyte Chemoattractant Protein-1 (MCP1), CCL2 (gene 6347)
Description: BSK_3C_MCP1: BioMAP Diversity Plus: 3C Assay for Monocyte Chemoattractant Protein-1 (MCP1) Biomarker Activity (AID 2283017). The note with it: primary human endothelial cells (HUVEC); actives raise or lower the signal. A digest of the protocol: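 Endothelial cells from human umbilical vein are dosed with chemical, cultured 24 h, then assayed for MCP-1 by ELISA; both increases and decreases are modelled against DMSO controls.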

Read-out in experiment [14]: Monocyte Chemoattractant Protein-1 (MCP1), CCL2 (gene 6347)
In words: BSK_4H_MCP1: BioMAP Diversity Plus: 4H Assay for Monocyte Chemoattractant Protein-1 (MCP1) Biomarker Activity (AID 2283018). The settings on record: primary human endothelial cells (HUVEC); actives raise or lower the signal. A digest of the protocol:
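ELISA read-out of MCP-1 from human vascular endothelial primary cells taken at 24 hours after compound exposure. Activity was fitted in both directions relative to DMSO, which served as negative control.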

Read-out in experiment [15]: Human Leukocyte Antigen - DR isotype (HLADR), HLA-DRA (gene 3122)
Description: BSK_3C_HLADR: BioMAP Diversity Plus: 3C Assay for Human Leukocyte Antigen - DR isotype (HLADR) Biomarker Activity (AID 2283019).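 For outcome: ELISA of cell-surface HLA-DR on HUVEC 24 h after dosing.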 The note with it: primary human endothelial cells (HUVEC); actives raise or lower the signal. Put shortly:
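Endothelial cells from human umbilical vein are treated with test chemical; after 24 h, HLA-DR levels are measured by ELISA. Data are fitted in both directions using DMSO as the baseline.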

Read-out in experiment [16]: Intercellular Adhesion Molecule 1 (ICAM1), ICAM1 (gene 3383)
Description: BSK_3C_ICAM1: BioMAP Diversity Plus: 3C Assay for Intercellular Adhesion Molecule 1 (ICAM1) Biomarker Activity (AID 2283003). The settings on record: primary human endothelial cells (HUVEC); actives raise or lower the signal. A digest of the protocol: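 ICAM-1 levels measured by ELISA after HUVEC cultures in the 3C system had been dosed for 24 h. Gain or loss of signal relative to DMSO was fitted in both directions.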

Experiment [17] deals with human RAR-related Orphan Receptor gamma (RORg), RORC (gene 6097) (UniProt P51449). Description: ATG_RORg_TRANS: Attagene TRANS-FACTORIAL HepG2 Assay for human RAR-related Orphan Receptor gamma (RORg) (AID 2283011; active = hit-call score of the fitted dose curve at least 0.9, where 1 is the maximum). Put shortly: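 Activity is scored as increase in GAL4-UAS reporter mRNA over DMSO, detected by fluorescent RT-PCR and capillary electrophoresis in HepG2 cells transiently expressing a RORg-Gal4 chimera, 24 h after dosing.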

In experiment [18] the target is human Peroxisome Proliferator-activated Receptor delta (PPARd), PPARD (gene 5467) (UniProt Q03181). Description: ATG_PPARd_TRANS: Attagene TRANS-FACTORIAL HepG2 Assay for human Peroxisome Proliferator-activated Receptor delta (PPARd) (AID 2283002; active = hit-call score of the fitted dose curve at least 0.9, where 1 is the maximum). Put shortly:
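Multiplexed trans-activation format: HepG2 liver cells expressing exogenous NR-Gal4 chimeras and GAL4-UAS reporters were exposed for 24 h. Reporter mRNA was detected by RT-PCR with capillary electrophoresis fluorescence; activity fitted as gain of signal relative to DMSO.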

Experiment [19] addresses human Thyroid Receptor alpha (THRa1), THRA (gene 7067) (UniProt P10827). Description: ATG_THRa1_TRANS: Attagene TRANS-FACTORIAL HepG2 Assay for human Thyroid Receptor alpha (THRa1) (AID 2283014; active = hit-call score of the fitted dose curve at least 0.9, where 1 is the maximum). Put shortly: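 First, HepG2 cells receive multiple GAL4-UAS reporter units and the chimeric receptor. They are then dosed for 24 h, after which RNA is reverse-transcribed, amplified, labelled, HpaI-cut and sized by capillary electrophoresis; gain relative to DMSO is scored.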

Each structure is given as a SMILES string. Records with an inconclusive call do not appear. Calls of active or inactive are those of the source. Rule for the calls, unless noted: active = hit-call score of the fitted dose curve at least 0.9, where 1 is the maximum; inactive = score below 0.9.

Sequence of Nuclear receptor subfamily 1 group I member 2 (Homo sapiens) (O75469 whole entry, looked up, the tested form may be a part): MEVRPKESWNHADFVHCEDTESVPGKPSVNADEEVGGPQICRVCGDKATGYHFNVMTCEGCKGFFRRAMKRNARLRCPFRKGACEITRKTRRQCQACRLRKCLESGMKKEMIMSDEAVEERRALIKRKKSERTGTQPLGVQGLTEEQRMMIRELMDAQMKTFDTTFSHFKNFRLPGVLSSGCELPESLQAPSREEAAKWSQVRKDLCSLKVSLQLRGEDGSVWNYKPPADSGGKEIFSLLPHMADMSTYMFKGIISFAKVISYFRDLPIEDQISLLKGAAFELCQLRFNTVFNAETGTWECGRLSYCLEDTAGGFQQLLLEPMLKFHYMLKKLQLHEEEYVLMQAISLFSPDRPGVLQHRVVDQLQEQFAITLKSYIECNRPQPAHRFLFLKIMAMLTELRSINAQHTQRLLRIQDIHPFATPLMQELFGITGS
Sequence of human Retinoid X Receptor beta (RXRb), RXRB (gene 6257) (P28702 whole entry, looked up, the tested form may be a part): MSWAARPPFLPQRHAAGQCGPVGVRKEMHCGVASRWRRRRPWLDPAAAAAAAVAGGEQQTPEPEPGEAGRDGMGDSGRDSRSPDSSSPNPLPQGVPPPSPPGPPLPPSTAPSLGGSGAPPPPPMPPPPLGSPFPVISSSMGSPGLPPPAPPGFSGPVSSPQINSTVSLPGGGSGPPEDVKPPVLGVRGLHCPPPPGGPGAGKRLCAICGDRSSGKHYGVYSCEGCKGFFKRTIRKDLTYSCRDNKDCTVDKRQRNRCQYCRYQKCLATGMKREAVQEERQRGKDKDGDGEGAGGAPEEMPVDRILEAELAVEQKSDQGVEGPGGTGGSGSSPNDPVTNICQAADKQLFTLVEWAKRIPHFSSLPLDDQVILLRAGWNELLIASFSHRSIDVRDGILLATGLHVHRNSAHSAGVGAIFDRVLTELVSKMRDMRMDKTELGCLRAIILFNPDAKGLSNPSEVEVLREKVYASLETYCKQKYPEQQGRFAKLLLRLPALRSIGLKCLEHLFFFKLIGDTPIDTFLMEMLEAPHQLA
Sequence of Peroxisome proliferator-activated receptor gamma (Homo sapiens) (P37231 whole entry, looked up): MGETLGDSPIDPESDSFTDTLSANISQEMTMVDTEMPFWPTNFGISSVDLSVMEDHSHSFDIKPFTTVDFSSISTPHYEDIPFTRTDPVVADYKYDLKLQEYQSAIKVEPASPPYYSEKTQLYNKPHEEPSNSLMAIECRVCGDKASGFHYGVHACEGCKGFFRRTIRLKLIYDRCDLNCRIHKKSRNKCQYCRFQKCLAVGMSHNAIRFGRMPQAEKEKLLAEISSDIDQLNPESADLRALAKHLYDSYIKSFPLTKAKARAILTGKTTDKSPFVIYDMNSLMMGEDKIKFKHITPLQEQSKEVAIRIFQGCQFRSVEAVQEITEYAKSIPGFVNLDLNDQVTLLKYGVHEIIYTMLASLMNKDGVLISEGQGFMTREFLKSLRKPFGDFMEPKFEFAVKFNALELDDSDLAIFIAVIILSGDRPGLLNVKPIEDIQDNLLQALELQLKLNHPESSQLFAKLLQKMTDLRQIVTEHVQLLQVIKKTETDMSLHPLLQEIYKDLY
Sequence of Retinoic acid receptor RXR-alpha (Homo sapiens) (P19793 whole entry, looked up, the tested form may be a part): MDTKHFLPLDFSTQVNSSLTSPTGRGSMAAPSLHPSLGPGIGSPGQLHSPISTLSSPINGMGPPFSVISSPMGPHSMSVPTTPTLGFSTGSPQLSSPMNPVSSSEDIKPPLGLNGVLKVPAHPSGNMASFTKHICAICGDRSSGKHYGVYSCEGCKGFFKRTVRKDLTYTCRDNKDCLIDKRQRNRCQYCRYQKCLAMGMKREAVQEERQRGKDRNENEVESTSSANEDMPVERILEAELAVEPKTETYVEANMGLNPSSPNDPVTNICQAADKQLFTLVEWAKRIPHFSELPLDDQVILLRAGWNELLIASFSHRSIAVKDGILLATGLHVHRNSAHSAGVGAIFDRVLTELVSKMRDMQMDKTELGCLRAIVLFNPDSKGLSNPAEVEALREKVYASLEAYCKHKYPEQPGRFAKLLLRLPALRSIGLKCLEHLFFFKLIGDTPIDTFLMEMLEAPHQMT
Sequence of human Retinoic Acid Receptor gamma (RARg), RARG (gene 5916) (P13631 whole entry, looked up): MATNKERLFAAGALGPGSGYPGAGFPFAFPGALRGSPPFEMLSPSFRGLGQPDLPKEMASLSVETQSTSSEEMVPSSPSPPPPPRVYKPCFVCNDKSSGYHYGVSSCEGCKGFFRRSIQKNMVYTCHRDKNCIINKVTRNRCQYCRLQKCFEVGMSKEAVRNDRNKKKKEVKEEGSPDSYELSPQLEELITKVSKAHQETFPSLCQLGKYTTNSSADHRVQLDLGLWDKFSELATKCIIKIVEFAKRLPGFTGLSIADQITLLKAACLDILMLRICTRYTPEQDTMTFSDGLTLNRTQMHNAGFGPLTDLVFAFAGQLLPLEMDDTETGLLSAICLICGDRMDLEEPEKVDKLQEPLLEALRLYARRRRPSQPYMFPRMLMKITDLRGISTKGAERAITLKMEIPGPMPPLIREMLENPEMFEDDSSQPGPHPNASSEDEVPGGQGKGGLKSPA
Sequence of human RAR-related Orphan Receptor gamma (RORg), RORC (gene 6097) (P51449 whole entry, looked up, the tested form may be a part): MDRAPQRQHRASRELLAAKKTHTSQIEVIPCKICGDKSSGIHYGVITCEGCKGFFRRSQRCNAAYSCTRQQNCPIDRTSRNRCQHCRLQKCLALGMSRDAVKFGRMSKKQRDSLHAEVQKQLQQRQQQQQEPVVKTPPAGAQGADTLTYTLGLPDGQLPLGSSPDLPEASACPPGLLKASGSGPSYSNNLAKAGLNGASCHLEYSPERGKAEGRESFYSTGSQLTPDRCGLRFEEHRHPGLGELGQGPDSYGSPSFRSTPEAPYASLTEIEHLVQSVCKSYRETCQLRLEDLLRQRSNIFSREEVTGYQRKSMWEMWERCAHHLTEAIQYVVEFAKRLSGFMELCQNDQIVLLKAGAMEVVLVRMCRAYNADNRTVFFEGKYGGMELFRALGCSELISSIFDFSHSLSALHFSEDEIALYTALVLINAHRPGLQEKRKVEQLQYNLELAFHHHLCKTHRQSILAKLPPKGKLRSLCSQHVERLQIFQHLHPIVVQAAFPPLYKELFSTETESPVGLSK
Sequence of human Retinoic Acid Receptor beta (RARb), RARB (gene 5915) (P10826 whole entry, looked up, the tested form may be a part): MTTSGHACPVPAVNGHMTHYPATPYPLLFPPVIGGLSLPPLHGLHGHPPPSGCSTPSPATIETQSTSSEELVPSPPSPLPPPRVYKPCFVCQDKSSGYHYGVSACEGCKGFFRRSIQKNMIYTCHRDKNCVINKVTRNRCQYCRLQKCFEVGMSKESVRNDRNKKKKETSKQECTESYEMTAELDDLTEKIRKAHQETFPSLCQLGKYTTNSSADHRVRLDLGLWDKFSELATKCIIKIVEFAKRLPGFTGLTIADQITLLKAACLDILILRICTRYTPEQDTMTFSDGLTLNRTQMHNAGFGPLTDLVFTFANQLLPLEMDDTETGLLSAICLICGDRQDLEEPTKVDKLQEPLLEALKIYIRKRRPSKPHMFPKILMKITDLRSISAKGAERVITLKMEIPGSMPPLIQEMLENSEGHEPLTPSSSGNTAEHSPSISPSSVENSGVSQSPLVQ
Sequence of E-selectin (Homo sapiens) (P16581 whole entry, looked up): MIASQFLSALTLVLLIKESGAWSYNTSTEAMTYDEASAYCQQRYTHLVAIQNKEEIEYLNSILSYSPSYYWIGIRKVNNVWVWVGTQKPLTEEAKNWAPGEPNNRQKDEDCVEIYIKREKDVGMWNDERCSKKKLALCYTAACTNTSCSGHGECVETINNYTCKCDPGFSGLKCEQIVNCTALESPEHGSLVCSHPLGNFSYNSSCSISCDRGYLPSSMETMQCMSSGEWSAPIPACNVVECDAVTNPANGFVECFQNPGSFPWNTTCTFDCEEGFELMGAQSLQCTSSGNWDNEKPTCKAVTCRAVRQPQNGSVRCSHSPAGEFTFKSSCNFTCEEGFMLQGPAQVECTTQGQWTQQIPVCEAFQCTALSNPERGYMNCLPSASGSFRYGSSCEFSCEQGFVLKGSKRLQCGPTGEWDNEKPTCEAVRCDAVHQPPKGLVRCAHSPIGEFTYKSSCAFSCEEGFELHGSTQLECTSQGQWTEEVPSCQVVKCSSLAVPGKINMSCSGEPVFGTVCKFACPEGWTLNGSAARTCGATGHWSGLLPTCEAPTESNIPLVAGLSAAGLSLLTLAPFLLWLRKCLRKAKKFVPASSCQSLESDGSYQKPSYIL
Sequence of Retinoic acid receptor alpha (Homo sapiens) (P10276 whole entry, looked up, the tested form may be a part): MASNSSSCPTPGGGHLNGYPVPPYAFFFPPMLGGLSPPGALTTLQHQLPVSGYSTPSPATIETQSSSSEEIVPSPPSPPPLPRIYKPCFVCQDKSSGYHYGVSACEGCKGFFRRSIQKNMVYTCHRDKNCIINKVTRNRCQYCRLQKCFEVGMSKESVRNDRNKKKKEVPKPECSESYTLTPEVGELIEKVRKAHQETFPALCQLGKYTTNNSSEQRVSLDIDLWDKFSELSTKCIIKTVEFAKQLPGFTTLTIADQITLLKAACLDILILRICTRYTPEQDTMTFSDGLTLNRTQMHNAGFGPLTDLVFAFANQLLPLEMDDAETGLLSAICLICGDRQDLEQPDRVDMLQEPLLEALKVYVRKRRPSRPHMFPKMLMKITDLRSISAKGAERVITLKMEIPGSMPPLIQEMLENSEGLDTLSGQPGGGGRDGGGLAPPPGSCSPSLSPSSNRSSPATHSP
Sequence of human Thyroid Receptor alpha (THRa1), THRA (gene 7067) (P10827 whole entry, looked up, the tested form may be a part): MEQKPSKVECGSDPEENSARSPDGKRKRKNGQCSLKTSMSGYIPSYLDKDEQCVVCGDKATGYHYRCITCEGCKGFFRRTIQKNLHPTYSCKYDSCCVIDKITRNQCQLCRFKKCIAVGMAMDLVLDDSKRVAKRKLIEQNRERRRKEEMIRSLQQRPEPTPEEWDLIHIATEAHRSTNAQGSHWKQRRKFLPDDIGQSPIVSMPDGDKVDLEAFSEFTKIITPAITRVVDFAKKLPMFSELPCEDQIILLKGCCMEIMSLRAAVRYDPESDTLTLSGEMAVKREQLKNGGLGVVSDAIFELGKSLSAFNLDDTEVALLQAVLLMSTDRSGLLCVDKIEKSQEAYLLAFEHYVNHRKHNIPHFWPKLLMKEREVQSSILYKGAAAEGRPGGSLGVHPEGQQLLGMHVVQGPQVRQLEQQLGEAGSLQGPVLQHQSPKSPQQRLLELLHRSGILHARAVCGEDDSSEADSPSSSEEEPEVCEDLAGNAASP

As for `CCCSP(=O)(OCC)SCCC`, the result in experiment [1], in experiment [2], in [3], in [4], in [5] and in experiment [6] was inactive. In addition, the outcome in experiment [7], in [8], in experiment [9], in [10], in [11] and in experiment [12] was inactive. The outcome in experiment [13], in [14] and in experiment [15] was inactive.

Consider `CC[C@H](C)[C@H]1O[C@]2(C=C[C@@H]1C)C[C@@H]1C[C@@H](C/C=C(\C)[C@@H](O[C@H]3C[C@H](OC)[C@@H](O[C@H]4C[C@H](OC)[C@@H](NC)[C@H](C)O4)[C@H](C)O3)[C@@H](C)/C=C/C=C3\CO[C@@H]4[C@H](O)C(C)=C[C@@H](C(=O)O1)[C@]34O)O2`, for which the AC50 in [1] is 6.56 µM (active); in experiment [2] it was 5.75 µM (active); in [16], 9.48 µM (active); in experiment [5], 1.68 µM (active); in experiment [11], 8.63 µM (active); in experiment [13] it was 3.66 µM (active). Besides, the AC50 in [14] was 2.88 µM (active); in experiment [15] it was 3.38 µM (active). For the same compound, the compound was classed as inactive in experiment [6], in experiment [17] and in experiment [9].

In the case of `CCC(CC)Nc1c([N+](=O)[O-])cc(C)c(C)c1[N+](=O)[O-]`, the AC50 in experiment [1] was 17.1 µM (active); in [5], 29.2 µM (active); in [6] it was 73.2 µM (active); in experiment [7], 27.6 µM (active); in experiment [11], 31.2 µM (active); in experiment [13] it was 36.6 µM (active). In addition, the AC50 in experiment [14] was 22.4 µM (active); in experiment [15], 36.2 µM (active). For the same compound, the outcome in experiment [2], in experiment [18], in [17], in experiment [9], in experiment [10] and in experiment [12] was inactive.

With `CCCCN(CC)c1c([N+](=O)[O-])cc(C(F)(F)F)cc1[N+](=O)[O-]`, the result in experiment [1], in experiment [2], in experiment [16], in experiment [3], in experiment [4] and in experiment [6] was inactive. The outcome in [8], in [9], in experiment [11], in [12], in experiment [13] and in experiment [14] was inactive. Also, the AC50 in experiment [5] was 31.6 µM (active); in experiment [7], 14.4 µM (active); in experiment [15], 20 µM (active).

`CCCSP(=O)(OCC)Oc1ccc(Br)cc1Cl` (centres undefined): the result in [1], in experiment [2], in experiment [16], in [3], in experiment [4] and in experiment [6] was inactive. Besides, the outcome in experiment [7], in [8], in experiment [17], in experiment [11], in experiment [13] and in [15] was inactive. Besides, the concentration at half-maximal activity (AC50) was 27.4 µM (active) in [5] and 28.9 µM (active) in experiment [14].

On to `CC(C)[C@H](C(=O)O[C@H](C#N)c1cccc(Oc2ccccc2)c1)c1ccc(Cl)cc1`, for which the outcome in experiment [1], in [2], in experiment [18], in [17], in [9] and in [10] was inactive. The call in [19], in experiment [11], in [13] and in experiment [14] was inactive. Moreover, the concentration at half-maximal activity (AC50) in [5] was 6.57 µM (active); in experiment [6] it was 9.37 µM (active); in [7], 5 µM (active); in [15], 12.9 µM (active).

In the case of `CC1=NNC(=O)N(/N=C/c2cccnc2)C1`, the outcome in experiment [1], in experiment [2], in experiment [16], in experiment [4], in [5] and in experiment [6] was inactive. Besides, the outcome in [7], in experiment [8], in [9], in experiment [10], in [19] and in [11] was inactive. The result in experiment [12], in experiment [13], in experiment [14] and in [15] was inactive.

Consider `CSc1nc(NC(C)C)nc(NC(C)C)n1`, for which the result in experiment [1], in experiment [2], in [3], in experiment [4], in [5] and in [8] was inactive. The call in [17], in experiment [9], in [10], in [11], in experiment [13] and in [14] was inactive. In addition, in [15], the result was inactive. Moreover, the figures for the AC50 in [6] and in experiment [7] were 47.6 µM (active) and 18.4 µM (active), respectively.

As usually defined, the AC50 is the midpoint of the concentration-response curve, whichever way the signal moves.
